High-throughput results from PubChem BioAssay.
The list is not random: actives were taken first. Their share in the collection is about 8.2%.
MCF10A rerep – induces DNA re-replication in MCF 10a normal breast cells. Potency, µM (titrated, usually from 46.1 µM), actives largely listed as activators. MCF 10A DNA re-replication, Hoechst nuclear intensity, 48 h. 2.9% of 350,000 active. AID 624296; note: nearly all actives have a fitted effect of over 50% in size
KB-3-1 tox – KB-3-1 parental cell cytotoxicity | AID 1347075 | 1.4% of 400,000 active | Potency, µM (top dose mostly 46.1 µM), hits mostly cytotoxic | KB-3-1 viability, CellTiter-Glo ATP luminescence, 72 h; note: nearly all actives have a fitted effect of over 60% in size
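Cells are dispensed, compounds pinned in, plates held at 37 °C for 72 h, then CellTiter-Glo is added and luminescence read after 10 minutes. Cell line: parental KB-3-1 in phenol-red-free DMEM, 10% FBS.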
ELG1 repair inh – ELG1-dependent DNA repair inhibition; Potency, µM (highest dose often 46.1 µM), most hits filed as inhibitors; HEK293T ELG1-luciferase reporter, luminescence, 16 h; DNA damage induced by 5-fluorouridine; 2.3% of 330,000 active; note: nearly all actives have a fitted effect of over 55% in size
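Overnight (16 hr) co-exposure of 2,000 cells/well to 5-fluorouridine and compound at 37 °C preceded detection. Luciferase was quantified via ONE-Glo luminescence; loss of signal denotes inhibition.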
SW480 rerep – induces DNA re-replication in SW480 colon adenocarcinoma cells | SW480 DNA re-replication, Hoechst DNA content imaging, 48 h | Potency, µM (series often up to 46.1 µM), actives largely listed as activators | 1.8% of 340,000 active; note: nearly all actives have a fitted effect of over 55% in size
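Quantitative HTS format with DMSO vehicle controls; 48 hr drug incubation at 37 C, then 40 min Hoechst staining and scanning imager measurement at 405 nm excitation.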
KB-V1 cytotox – kills drug-selected multidrug resistant KB-V1 cells; KB-V1 MDR cells viability, CellTiter-Glo, 72 h; Potency, µM (highest dose often 46.1 µM), hits mostly cytotoxic; 3.4% of 400,000 active; note: nearly all actives have a fitted effect of over 60% in size
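Compound-treated KB-V1 multidrug-resistant cells, 72 h, 37 degrees C; viability by CellTiter-Glo. Fitted qHTS curves give the values.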
Large screens that a line does not name were inactive. Calls come from the whole dose curve; as a rule, active = well fitted curve in the direction sought with a large enough effect; inconclusive = small, poorly fitted or top-dose-only effect, or another doubt; inactive = no such curve, though single readings can be large; an effect the other way counts as inactive or inconclusive.

COCCN1C(=O)C(=O)/C(=C(/O)c2ccc(S(=O)(=O)N3CCCCC3)cc2)C1c1ccc(O)c(OC)c1 (centres undefined)	none
NC(=O)c1c(NC(=O)c2ccc([N+](=O)[O-])o2)sc2c1CCCC2	MCF10A rerep 2.6µM, KB-3-1 tox 16µM, SW480 rerep 1.5µM, KB-V1 cytotox inconclusive
O=C(Nc1ccccc1Oc1cccnc1)C1CCCN(Cc2ccc(F)cc2)C1 (centres undefined)	none
CN1CCc2c(sc(NC(=O)CS(=O)(=O)c3ccccc3)c2C(N)=O)C1	none
CCN1C(C(=O)c2ccccc2)=C(OC(=O)c2ccccc2OC)c2ccccc2S1(=O)=O	none (no result: MCF10A rerep, ELG1 repair inh, SW480 rerep)
Cc1c(C(=O)N2CCN(c3ccccn3)CC2)sc2ncnc(N3CCN(c4ccccc4)CC3)c12	KB-V1 cytotox inconclusive (no result: ELG1 repair inh)
Cn1nc(C(F)(F)F)c(C#N)c1N1CCN(c2ccccc2F)CC1	MCF10A rerep inconclusive, KB-3-1 tox inconclusive (no result: ELG1 repair inh)
O=[N+]([O-])c1ccc([N+](=O)[O-])c(Nc2ccc(N3CCOCC3)cc2)c1	KB-V1 cytotox inconclusive
COC(=O)c1cc(NC(=O)CN(c2ccccc2OC)S(=O)(=O)c2ccccc2)ccc1Cl	ELG1 repair inh 23µM
COc1ccc2cc(C(=O)N3CCc4ccccc43)[nH]c2c1	MCF10A rerep inconclusive, ELG1 repair inh inconclusive
COc1ccc(N2CCN(CCNC(=O)c3ccc4nc5ccccc5c(=O)n4c3)CC2)cc1	ELG1 repair inh inconclusive
O=C(CSc1n[nH]c(-c2ccc(F)cc2)n1)N1CCN(c2ccc(F)cc2)CC1	none (no result: MCF10A rerep, ELG1 repair inh, SW480 rerep)
COc1ccc(/C=N/NC(=O)CCn2cnc(-c3ccccc3)c2-c2ccccc2)cc1	MCF10A rerep 1.6µM, KB-3-1 tox 5.2µM, ELG1 repair inh inconclusive, SW480 rerep 3.3µM
O=c1[nH]c(CN2CCN(c3ccccc3O)CC2)nc2scc(-c3ccccc3Cl)c12	KB-3-1 tox inconclusive, ELG1 repair inh 20.6µM
Cc1cc2nn(-c3ccc(F)cc3)nc2cc1NC(=O)c1ccc(C(C)(C)C)cc1	none (no result: MCF10A rerep, ELG1 repair inh, SW480 rerep)
OC(COC(c1ccc(Cl)cc1)c1ccc(Cl)cc1)CN1CCc2ccccc2C1 (centres undefined)	MCF10A rerep 18µM, SW480 rerep inconclusive
CCCc1cc(NCCOCCO)n2c(nc3ccccc32)c1C#N	none (no result: MCF10A rerep, ELG1 repair inh, SW480 rerep)
O=C(CCC1N=C2c3ccccc3N=C(SCc3ccc(F)cc3)N2C1=O)NCc1ccco1 (centres undefined)	ELG1 repair inh inconclusive
N#C/C(=C\C=C\c1ccccc1[N+](=O)[O-])C(=O)NC1CCCCC1	MCF10A rerep 9.2µM, ELG1 repair inh inconclusive, SW480 rerep inconclusive, KB-V1 cytotox inconclusive
CCOC(=O)c1ccc2ncc(C(=O)OCC)c(Nc3ccc(C)c(Br)c3)c2c1	KB-V1 cytotox inconclusive (no result: MCF10A rerep, ELG1 repair inh, SW480 rerep)
Clc1cc(Br)ccc1OCCn1ccnc1	KB-V1 cytotox inconclusive
COC(=O)c1ccc2nc(-c3ccccc3)c(Cc3ccsc3)n2c1	KB-3-1 tox inconclusive (no result: MCF10A rerep, ELG1 repair inh, SW480 rerep)
O=c1cnn([C@@H]2O[C@H](CO)[C@@H](O)[C@H]2O)c(=O)[nH]1	KB-3-1 tox inconclusive, ELG1 repair inh inconclusive, KB-V1 cytotox 4.1µM
CN(CC1CCCN(CCc2cccc(C(F)(F)F)c2)C1)C(=O)c1cc2ccccc2o1 (centres undefined)	none
COc1ccc(CCNC(=O)C2CCC(=O)N2Cc2ccccc2Cl)cc1OC (centres undefined)	none
Cc1nc2ncnn2c(C)c1CCC(=O)N1CCN(c2ccccc2)CC1	none (no result: MCF10A rerep, ELG1 repair inh, SW480 rerep)
Cc1cc(C)cc(NC(=O)N2CCN(c3cc(-c4noc(C)n4)ccc3C)CC2)c1	none (no result: MCF10A rerep, ELG1 repair inh, SW480 rerep)
O=C(c1[nH]c(C(F)(F)F)nc1-c1ccccc1)N1CCC(Cc2ccccc2)CC1	none (no result: MCF10A rerep, ELG1 repair inh, SW480 rerep)
CC(C)(C)NC(=O)C1(C)CCC(=O)N1CC(F)(F)F (centres undefined)	none (no result: MCF10A rerep, ELG1 repair inh, SW480 rerep)
O=C1CC(c2ccccc2)=C(c2ccccc2)C1c1ccccc1 (centres undefined)	MCF10A rerep inconclusive, KB-3-1 tox inconclusive, SW480 rerep inconclusive, KB-V1 cytotox 10.3µM (no result: ELG1 repair inh)
CSc1nc2c(cnn2-c2ccc(C)c(C)c2)c(=O)[nH]1	KB-3-1 tox 1.6µM, KB-V1 cytotox inconclusive
O=C(NCc1ccccc1)C(c1ccccc1)N(Cc1cccs1)C(=O)c1cnccn1 (centres undefined)	MCF10A rerep inconclusive, ELG1 repair inh inconclusive, KB-V1 cytotox 23µM
CCOc1cc(C(=O)Nc2cc3c(cc2N2CCCC2)n(C)c(=O)c(=O)n3C)cc(OCC)c1OCC	KB-V1 cytotox inconclusive (no result: MCF10A rerep, ELG1 repair inh, SW480 rerep)
Cc1ccc(-c2ccc(C3C(C#N)=C(N)Oc4n[nH]c(C)c43)o2)cc1 (centres undefined)	MCF10A rerep 23.1µM, ELG1 repair inh inconclusive, SW480 rerep inconclusive, KB-V1 cytotox 25.9µM
COc1ccc(CCNC(=O)c2[nH]c(C)c(C(C)=O)c2C)cc1OC	none
COc1ccc(CC(=O)Nc2oc(-c3ccccc3)c(-c3ccccc3)c2C#N)cc1OC	ELG1 repair inh 23µM
CCOc1ccc2ncc(S(=O)(=O)c3ccc(C)cc3)c(N3CCC4(CC3)OCCO4)c2c1	MCF10A rerep inconclusive, KB-3-1 tox inconclusive, ELG1 repair inh 18.4µM, SW480 rerep inconclusive, KB-V1 cytotox 4.11µM
CC(C)(C)c1ccc(CC(=O)N2CCC2(C)C(=O)NS(=O)(=O)c2ccc(F)cc2F)cc1 (centres undefined)	none (no result: MCF10A rerep, ELG1 repair inh, SW480 rerep)
COCCOC(=O)c1[nH]c2c(c1C)C(=O)CC(c1cc(OC)ccc1OC)C2 (centres undefined)	MCF10A rerep inconclusive, KB-3-1 tox 8.2µM, SW480 rerep 13µM, KB-V1 cytotox inconclusive
CCOc1ccc(CN(C(=O)c2oc3cc(C)ccc3c2C)C2CCS(=O)(=O)C2)cc1 (centres undefined)	MCF10A rerep 15µM, KB-3-1 tox inconclusive, ELG1 repair inh inconclusive, SW480 rerep 21µM, KB-V1 cytotox inconclusive
Cc1cccc(C(=O)/C=C2/c3ccccc3CC(C)(C)N2C)c1	KB-V1 cytotox 18.4µM
CC(=O)N1N=C(c2ccc(NS(=O)(=O)c3ccccc3)cc2)CC1c1ccco1 (centres undefined)	MCF10A rerep inconclusive, KB-3-1 tox inconclusive, SW480 rerep 12µM
O=S(=O)(/N=C(/c1ccccc1)N1CCOCC1)c1ccc(F)cc1	ELG1 repair inh inconclusive
O=C(CCl)Nc1c(C(=O)Nc2ccc3c(c2)OCCO3)oc2ccccc12	MCF10A rerep 7.3µM, KB-3-1 tox inconclusive, ELG1 repair inh inconclusive, SW480 rerep inconclusive, KB-V1 cytotox inconclusive
CC(C)CN1C(=O)CSCC1(C)C(=O)NC(C)C (centres undefined)	none (no result: MCF10A rerep, ELG1 repair inh, SW480 rerep)
Cc1ccc(C(=O)N2CCN(c3ccc([N+](=O)[O-])c(NCc4cccnc4)c3)CC2)cc1	ELG1 repair inh inconclusive, KB-V1 cytotox inconclusive
COc1cc(-c2nnc3n2N=C(c2ccccc2)CS3)cc(OC)c1OC	MCF10A rerep inconclusive, KB-3-1 tox inconclusive, ELG1 repair inh 9.2µM, SW480 rerep inconclusive
CN(C)Cc1cc(C(F)(F)F)ccc1C(O)(c1ccccc1)c1ccccc1	KB-3-1 tox inconclusive, SW480 rerep inconclusive, KB-V1 cytotox 20.6µM (no result: ELG1 repair inh)
O=C(c1cccc2ccccc12)C1CCCN(C(=O)c2ccc(N3CCOCC3)cc2)C1 (centres undefined)	ELG1 repair inh 16µM, SW480 rerep inconclusive, KB-V1 cytotox inconclusive
CC(NC(=O)c1ccc([N+](=O)[O-])o1)C1CC2CCC1C2 (centres undefined)	MCF10A rerep 12µM, KB-3-1 tox inconclusive, SW480 rerep 10µM, KB-V1 cytotox inconclusive
CCNC(=O)c1ccccc1-c1nc(-c2ccccc2OC)no1	none
COc1ccc(N(CC(=O)NCc2ccc(C)cc2)S(=O)(=O)c2c(C)[nH]c(=O)[nH]c2=O)cc1	KB-V1 cytotox inconclusive
O=C(NC1CCCCC1)C(C1CC1)n1c(=O)c(-c2cc3ccccc3[nH]2)nc2ccccc21 (centres undefined)	KB-3-1 tox inconclusive, KB-V1 cytotox 23µM (no result: MCF10A rerep, ELG1 repair inh, SW480 rerep)
Cc1cccc(OCc2cc(=O)n3c(-c4ccccc4)csc3n2)c1C	none (no result: MCF10A rerep, ELG1 repair inh, SW480 rerep)
Cc1cc(C)c(C(=O)c2ccc(C(=O)N(C(C)C)C(C)C)cc2)c(C)c1	KB-3-1 tox inconclusive, ELG1 repair inh inconclusive, KB-V1 cytotox 16.4µM
COc1ccc(OC)c(CNC(=O)COc2cc(=O)n(C)c3ccccc23)c1	KB-V1 cytotox 18µM (no result: ELG1 repair inh)
Cc1c(C(=O)NCCSCc2ccc(Cl)cc2Cl)cccc1[N+](=O)[O-]	MCF10A rerep inconclusive, KB-3-1 tox inconclusive, ELG1 repair inh inconclusive, KB-V1 cytotox 26µM
